The record followed here is PubChem BioAssay (NCI).

Compounds without any hit were thinned out: in the full panel of roughly 83,000, 20% have a hit.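 48-hour exposure, single concentration, 96-well plates; percent growth endpoint where 0 means no net growth. Active: below 10.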 Unmarked numbers belong to inactive results. Active and inactive are the calls of the source.

Common to all, as to assay: NCI-60 one-dose screen, 48 h (100 = growth as untreated, 0 = no growth, -100 = all killed)
Holding throughout (conditions): 10 µM unless noted

The subject of assay [1] is NCI-H23 lung.
Assay [2] has as its system NCI-H226 lung.
Assay [3] has as its system HOP-62 NSCLC.
Assay [4] relates to NCI-H460 lung.
Assay [5] deals with NCI-H522 lung.
For assay [6], the system named is A549/ATCC NSCLC.
For assay [7], the system named is 786-0 renal.
Assay [8] concerns DU-145 prostate.
Assay [9] has as its system MALME-3M melanoma.
In assay [10] the test system is MDA-MB-231 breast.
In assay [11] the test system is RXF 393 renal.
Assay [12] concerns SF-268 CNS.
Assay [13] has as its system SF-295 CNS.
The subject of assay [14] is SF-539 CNS.
Assay [15] deals with UACC-257 melanoma.
Assay [16] deals with M14 melanoma.
Assay [17] relates to HCT-15 colon.
Assay [18] concerns COLO 205 colon.
Assay [19] relates to K-562 leukemia.
Assay [20] concerns NCI-H322M lung.

In the case of `CCn1c2ccccc2c2ccc(C(C)=O)cc21`, the growth is 101% in assay [1]; 91.8% in assay [2]; 103% in assay [3]; 108% in [4]; 96.6% in [5]; 103% in assay [6]. The growth in assay [7] is 102%; in [8], 93.5%; in [9] it was 113%; in [10], 114%; in assay [11], 105%; in assay [12], 90.8%. In addition, the growth was 116% in [13]; 96.5% in assay [14]; 108% in assay [15]; 105% in assay [16]; 107% in assay [17].

As for `COc1ccc2c(c1)C(=O)c1c-2c(=O)n(CCCCCCC(=O)NO)c2ccccc12`, the growth in assay [1] was -41.9% (active); in assay [2], 1.93% (active); in [3], -3.67% (active); in assay [4], 3.19% (active); in assay [5] it was 4.79% (active); in [6] it was -10.4% (active). Besides, the growth was -3.09% (active) in assay [7]; -39.3% (active) in assay [18]; 9.94% (active) in assay [8]; 8.79% (active) in [19]; -23.1% (active) in [9]; -5.72% (active) in assay [10]. Further, the growth in [11] was -60.9% (active); in assay [12], 10.1%; in assay [13], -33.7% (active); in [14], 7.21% (active); in assay [15], -6.3% (active); in [16], -0.387% (active). Besides, the growth in [17] is 13.3%.

Regarding `COc1ccc2c(c1)nc(N)c1c3cc(OC)c(OC)cc3cn21`, the growth in assay [1] is 56.1%; in assay [2], 78.2%; in assay [20], 84.6%; in assay [4], 20.5%; in [5], -8.03% (active); in assay [6], 43.8%. Moreover, the growth in [7] was 43.1%; in assay [9] it was 71.3%; in assay [10], 83.8%; in [11], 46.3%; in assay [12] it was 55.1%; in assay [13], 31%. Moreover, the growth in assay [14] is 78.6%; in assay [15], 94.8%; in assay [16] it was 31.6%; in [17], 30.4%.

Regarding `Cc1cc(C)c(OC(=O)CSc2nc3ccccc3c(=O)n2CCc2ccccc2)cc1C`, the growth in assay [1] is 101%; in [2], 84.8%; in assay [3], 104%; in assay [4] it was 74.1%; in assay [5], 98%; in assay [6], 91.9%. Further, the growth in assay [7] was 105%; in assay [18], 96%; in [8], 110%; in [10], 80.1%; in [12] it was 97.1%; in assay [13] it was 87.3%. Further, the growth in [14] was 97.3%; in [15], 103%; in assay [16], 102%; in assay [17] it was 52.7%.

Turning to `NNC(=O)C1CC2c3ccccc3C1c1ccccc12` (stereo unspecified), the growth in [1] is 101%; in assay [2], 101%; in [3] it was 112%; in assay [4] it was 115%; in [5] it was 87%; in assay [6], 113%. Also, the growth was 105% in assay [7]; 115% in assay [8]; 123% in assay [9]; 102% in assay [10]; 116% in assay [11]; 98.7% in [12]. In addition, the growth in assay [13] was 105%; in assay [14], 99%; in [15], 118%; in assay [16], 111%; in assay [17] it was 111%.

With `COc1cc(/C=C/C(=O)c2c(-c3ccc(Cl)cc3)nc3sc(C)nn23)cc(OC)c1OC`, the growth was 84.3% in assay [1]; 68.3% in assay [2]; 97.2% in [4]; -20.1% (active) in assay [5]; 83.8% in [6]; 81.4% in assay [7]. For the same compound, the growth in [18] was 100%; in assay [8], 90.2%; in assay [19] it was 31.1%; in assay [10], 72.2%; in assay [12] it was 88.6%; in [13], 76.2%. Also, the growth in [14] was 95.8%; in [15], 81.9%; in [16], 75.8%; in [17] it was 60.2%.

For the compound `Cc1nn(-c2ccc(Cl)cc2)c2nc3c(nc12)c(=O)oc1ccccc13`, the growth in assay [1] is 100%; in [2] it was 128%; in assay [3], 107%; in assay [4] it was 109%; in [5] it was 101%; in assay [6] it was 95.4%. Further, the growth in [7] is 98.1%; in assay [18], 123%; in assay [8], 118%; in assay [9] it was 108%; in assay [10], 110%; in [11], 136%. The growth is 104% in assay [12]; 92.7% in [13]; 104% in [15]; 107% in assay [16]; 103% in assay [17].

Take `CCCCCCCCCCCCCCCCCc1nccn1CCO`: the growth in assay [1] is 70.7%; in [2], 97.3%; in [3], 68%; in assay [4], 24.6%; in [5], 52.6%; in [6] it was 64.7%. Also, the growth in assay [7] was 62.3%; in [18] it was 19%; in assay [8] it was 90%; in assay [19], 3.81% (active); in assay [9], 89.7%; in assay [10], 69.6%. Further, the growth in assay [11] is 72.3%; in [12], 73.5%; in [13] it was 144%; in [14] it was 66.5%; in [15], 90.2%; in [16], 64.9%. In addition, the growth in assay [17] is 8.52% (active).

Take `O=C(C=C=Nc1ccccc1)C(=O)N=C=Cc1ccccc1`: the growth in assay [1] is 63.3%; in [2], 67.7%; in assay [3] it was 90.5%; in assay [4] it was 92.2%; in assay [5], -82.5% (active); in assay [6] it was 79.8%. Further, the growth in [7] was 79.3%; in [18], 13.5%; in assay [8] it was 40.2%; in assay [19] it was -18.8% (active); in assay [9], -20.9% (active); in assay [10], 94.6%. Also, the growth was -46% (active) in assay [11]; 69.1% in [12]; 99.3% in assay [13]; 85.1% in [14]; 43.3% in [15]; 44.2% in assay [16]. For the same compound, the growth in assay [17] was 11.4%.
